Compound activity as filed in PubChem BioAssay.
The list is not random: actives were taken first. Their share in the collection is about 7.4%.
NPC1 promoter act = activates the NPC1 promoter; actives 2.4% (n = 320,000); Huh7 NPC1 promoter luciferase reporter, 24 h; Potency, µM (highest dose often 9.22 µM), hits mostly activators; note: nearly all actives have a fitted effect of over 60% in size
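Luciferase expression driven by the NPC1 promoter was measured in stably transfected Huh7 cells after a 24 h compound incubation, using a luciferase reagent and a luminescence read.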
FLuc modulator = counter-screen for miR-21 project: firefly luciferase inhibitors or activators | Potency, µM (top dose mostly 57.5 µM), most hits filed as inhibitors | AID 588342 | actives 6.9% (n = 360,000) | P08659 | purified FLuc, Km substrates, luminescence inhibition; note: nearly all actives have a fitted effect of over 55% in size
Target sequence (P08659 whole entry, looked up): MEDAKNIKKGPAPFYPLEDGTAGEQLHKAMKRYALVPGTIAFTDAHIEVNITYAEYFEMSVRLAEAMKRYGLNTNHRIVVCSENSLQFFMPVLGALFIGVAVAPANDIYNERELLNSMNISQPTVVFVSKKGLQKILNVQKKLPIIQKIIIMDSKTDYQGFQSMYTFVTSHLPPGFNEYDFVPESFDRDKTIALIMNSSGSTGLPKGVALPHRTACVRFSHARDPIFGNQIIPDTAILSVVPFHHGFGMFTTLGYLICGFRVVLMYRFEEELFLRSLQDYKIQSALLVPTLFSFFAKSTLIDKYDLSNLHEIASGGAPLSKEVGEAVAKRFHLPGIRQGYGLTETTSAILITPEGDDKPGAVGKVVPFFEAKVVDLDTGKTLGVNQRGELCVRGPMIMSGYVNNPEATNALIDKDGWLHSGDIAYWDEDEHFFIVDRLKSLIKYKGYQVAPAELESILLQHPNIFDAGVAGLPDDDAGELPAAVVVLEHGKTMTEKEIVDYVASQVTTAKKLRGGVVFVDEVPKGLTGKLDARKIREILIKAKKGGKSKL
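Purified P. pyralis luciferase (10nM final) with 10uM D-luciferin and 10uM ATP (Km levels) in 50mM Tris acetate pH 7.5, 10mM Mg acetate, 0.01% Tween-20, 0.05% BSA; qHTS 6-point titration, ~60 µM downward; luminescence read.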
SMN2 splice up = SMN2 splice variant enhancement. actives 2.8% (n = 210,000). HEK293 SMN2-luciferase splicing reporter, luminescence, 30-36 h. AID 1458. Potency, µM (series often up to 46.1 µM), usual class: activators; note: nearly all actives have a fitted effect of over 55% in size
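HEK293 cells carry an SMN2 minigene-luciferase reporter in which exon 7 inclusion puts luciferase in frame. Cells were seeded at 2000 cells/well, attached for 10-12 hours, then exposed to compounds for 30-36 hours at 37C before ONE-Glo luminescence.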
ELG1 genotoxic = genotoxicity induction in ELG1-luciferase HEK293T cells; HEK293T ELG1-luciferase reporter, luminescence, 16 h; Potency, µM (top dose mostly 46 µM), usual class: activators; actives 1.3% (n = 330,000); note: nearly all actives have a fitted effect of over 60% in size
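Quantitative HTS format in 1536-well plates. HEK293T ELG1-luciferase reporter cells receive test compound and are incubated 16 hr at 37 °C, 5% CO2; ONE-Glo added, 30 min room temperature, then luminescence read.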
Rab9 promoter act = activates the Rab9 promoter | Huh7 Rab9 promoter-luciferase reporter, luminescence, 24 h | Potency, µM (highest dose often 9.22 µM), most hits filed as activators | actives 2.8% (n = 320,000); note: nearly all actives have a fitted effect of over 60% in size
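Huh7 cells stably carrying a Rab9 promoter-luciferase reporter, 1500 cells per well in OP-MEM I with 10% FBS, treated with compound 24 hours at 37C. Luciferase activity read by luminescence after 10 minutes with Amplite reagent.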
A number is an active result; - = inactive; ? = inconclusive; . = no result shown; [ ] = another dose, or the depositor's remark. Calls come from the whole dose curve; as a rule, active = well fitted curve in the direction sought with a large enough effect; inconclusive = small, poorly fitted or top-dose-only effect, or another doubt; inactive = no such curve, though single readings can be large; an effect the other way counts as inactive or inconclusive.

SMILES | NPC1 promoter act | FLuc modulator | SMN2 splice up | ELG1 genotoxic | Rab9 promoter act
CS(=O)(=O)Nc1ccc(C2=NN(C(=O)c3ccco3)C(c3ccc(F)cc3)C2)cc1 (stereo not given) | - | - | - | - | -
CCCc1ccc(OCc2ccc(C(=O)NN)o2)c(OC)c1 | 2.2µM | - | . | - | ?
COc1ccc(-c2cc3nc(C4CCN(C(=O)OC(C)(C)C)CC4)c(C(=O)Nc4cc(Cl)cc(Cl)c4)cn3n2)cc1 | . | - | - | . | .
Cn1cc(Br)c(C(=O)NNC(=O)Cc2ccc(Cl)cc2)n1 | - | - | . | - | -
CCc1ccc(NC(=O)Cn2cc(S(=O)(=O)c3ccc(F)cc3)c(=O)c3cc(OC)ccc32)cc1 | . | - | - | . | .
O=C1C2C3C=CC(C3)C2C(=O)N1CCCCCCN1C(=O)C2C3C=CC(C3)C2C1=O (stereo not given) | - | 4.3µM | . | ? | 4µM
CCCCCCCCCCCCCCCCOC[C@H](COP(=O)([O-])OCC[N+](C)(C)C)OC(=O)NC | . | . | - | . | .
COC(=O)C/C=C/[C@@H](C)[C@H](NC(=O)OCC(Cl)(Cl)Cl)c1ccc2ccccc2c1 | . | . | - | . | .
COc1c(C)cccc1C(=O)Nc1ccc(-c2nc3ccccc3s2)c(Cl)c1 | . | - | - | . | .
Cc1c(O)ccc(/C(Cc2ccc3ccccc3n2)=N\N)c1O | - | 15µM | . | - | -
O/N=C/c1ccc2ccccc2n1 | ? | ? | . | ? | 2.8µM
CCOc1ccc(N(CC)S(=O)(=O)N2CCCC(C(=O)Nc3ccc(OC)c(Cl)c3)C2)cc1 (stereo not given) | . | - | . | . | .
CCOc1ccc(OCc2ccc(C(=O)O)o2)cc1 | ? | 3.4µM | 0.89µM | ? | 0.28µM
COc1ccc(-c2cc3c(=O)n(CC(=O)NCc4cccnc4)ncn3n2)cc1 | 1.6µM | 2.1µM | . | ? | 3.5µM
CC(C)OC(=O)CSc1nnc(-c2ccc(Cl)cc2Cl)o1 | - | 11µM | - | - | -
Cc1oc(-c2ccccc2Cl)nc1CS(=O)(=O)CC(=O)NCc1ccc(F)cc1 | . | - | - | . | .
CC1C/C(=C/c2ccccn2)C(=O)/C(=C/c2ccccn2)C1 (stereo not given) | - | - | - | - | -
COc1cc([N+](=O)[O-])ccc1N=Nc1c(N)[nH]n(-c2ccccc2)c1=O | - | ? | - | - | ?
CCOC(=O)Cc1csc(NC(=O)COc2ccc3c(c2)CCC3)n1 | - | 12µM | . | - | -
O=C(Nc1ccc(C(=O)N2CCCC2)cc1)c1ccccc1F | ? | ? | ? | 8.2µM | ?
COc1ccc(-c2[nH]c3ccccc3c2SCCNC(=O)c2ccc(S(=O)(=O)N(C)C)cc2)cc1 | . | - | - | . | .
Cc1cnc(NC(=O)c2ccncc2)s1 | - | ? | ? | - | -
O=C(Nc1ncc(Cc2ccc(SC(F)F)cc2)s1)c1ccccc1 | - | 13.5µM | - | - | -
COc1cc(OC)cc(C(=O)N[C@H](C(=O)OCC(=O)Nc2cccc(F)c2)C(C)C)c1 | - | - | - | - | -
Clc1ccc(-c2csc(N3CCCCCC3)n2)cc1 | - | 10.7µM | . | - | -
SMILES | NPC1 promoter act | FLuc modulator | SMN2 splice up | ELG1 genotoxic | Rab9 promoter act
CCc1ccc(CNC(=O)C(=O)NCC2CCCO2)cc1 (stereo not given) | - | - | . | - | -
O=C(/C=C\Nc1ccccn1)c1ccccc1 | 0.63µM | 0.67µM | 2µM | 0.52µM | 0.35µM
CCOc1ccc(-c2cc(CCCC(=O)NCCCOC)no2)cc1 | - | 12µM | - | - | -
CC/C(C)=N/Nc1nc(-c2cc3cccc(OC)c3oc2=O)cs1 | 2.2µM | 8.5µM | . | ? | 1.8µM
COc1ccc(Cn2c(=O)c3ccccc3n3c(-c4ccc(C)cc4)nnc23)cc1 | . | - | . | . | .
O=C(COC(=O)COc1ccc(Cl)cc1)Nc1ccc2c(c1)OCCO2 | - | - | . | - | -
COc1ccccc1N1CCN(C(=O)c2c(C)oc3ncn(C)c(=O)c23)CC1 | . | - | . | . | .
CCNC(=S)Nc1ccc(NC(=O)c2ccccc2O)cc1 | - | 12µM | . | - | -
COc1ccc(-c2noc(N(C)CC(=O)Nc3cccc(C(F)(F)F)c3)n2)cc1 | ? | 8.5µM | - | - | -
c1cncc(-c2nc3cc4ccccc4cc3[nH]2)c1 | ? | 0.6µM | 4µM | ? | 1.6µM
C=CCc1ccc(OCCCCOc2ccc(C(=O)O)cc2)c(OC)c1 | - | 13µM | - | - | -
Cc1oc(S(=O)(=O)N2CCCC2)cc1C(=O)Nc1ccccc1 | - | - | . | - | -
O=C(COc1ccc(Cl)cc1Cl)NNC(=O)c1cccnc1 | - | 5.36µM | . | - | -
COc1ccc(C2=NOC(Cn3nc(-c4ccccc4)cc3C(=O)O)C2)cc1 (stereo not given) | - | 4.8µM | . | - | -
O=C(c1ccc(F)cc1)n1nc(-c2cccnc2)nc1NCc1ccc(F)cc1 | . | - | - | . | .
